Reference: paper PMC5540273 (PLoS ONE, 2017)

Tests used:
Details in all cases: concentration: 1 μM,replicates: in singlicate; n = 1
[1] = test system: TNNI3K
[2] = test system: T1, TRKA
T1 construct: gene NTRK1

[3] = test system: TRKB
[4] = test system: T2, TRKC
T2 construct: gene NTRK3

[5] = test system: TRPM6
[6] = test system: TSSK1B
[7] = test system: TSSK3
[8] = test system: TTK
[9] = test system: TXK
[10] = test system: TYK2(JH1domain-catalytic)
[11] = test system: TYK2(JH2domain-pseudokinase)
[12] = test system: TYRO3
[13] = test system: ULK1
[14] = test system: ULK2
[15] = test system: ULK3
[16] = test system: T3, VEGFR2
T3 construct: gene KDR

[17] = test system: T4, VPS34
T4 construct: gene PIK3C3

[18] = test system: VRK2
[19] = test system: WEE1
[20] = test system: WEE2
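Note: KINOMEscan kinase panel screen.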

Compound | %Inh [1] [%] | %Inh [2] [%] | %Inh [3] [%] | %Inh [4] [%] | %Inh [5] [%] | %Inh [6] [%] | %Inh [7] [%] | %Inh [8] [%] | %Inh [9] [%] | %Inh [10] [%] | %Inh [11] [%] | %Inh [12] [%] | %Inh [13] [%] | %Inh [14] [%] | %Inh [15] [%] | %Inh [16] [%] | %Inh [17] [%] | %Inh [18] [%] | %Inh [19] [%] | %Inh [20] [%]
CS(=O)c1ccc(-c2coc3ccc(-c4n[nH]c(=O)o4)cc23)cc1 (centres unmarked) | 0 | 26 | 0 | 39 | 0 | 0 | 0 | 0 | 4 | 9 | 47 | 0 | 35 | 0 | 0 | 17 | 94.3 | 0 | 2 | 16
C[C@@H](Oc1cc(-n2cnc3cc(-c4cnn(C)c4)ccc32)sc1C(N)=O)c1ccccc1Cl [GSK580432] | 24 | 100 | 73 | 50 | 0 | 14 | 16 | 25 | 44 | 45 | 0 | 11 | 14 | 10 | 11 | 61 | 74 | 0 | 26 | 5
FC(F)(F)c1cc(Br)cc(Nc2nccc(-c3cnn4ncccc34)n2)c1 [GW810578] | 66 | 48 | 0 | 1 | 0 | 5 | 5 | 41 | 7 | 0 | 89 | 0 | 21 | 20 | 12 | 40 | 64 | 4 | 5 | 70
O=C(Nc1cccc(Oc2ccc3nccn3n2)c1)Nc1cccc(C(F)(F)F)c1 | 66 | 76 | 35 | 55 | 0 | 13 | 0 | 0 | 22 | 9 | 1 | 0 | 0 | 0 | 3 |  | 14 | 0 | 0 | 9
CNC(=O)c1ccccc1Nc1nc(Nc2cccc(CS(C)(=O)=O)c2)ncc1C.O=CO [GSK1520489] | 66 | 98 | 91.1 | 97.4 | 78 | 9 | 0 | 93.8 | 99.7 | 99.6 | 98.9 | 72 | 98.6 | 65 | 99.9 | 96.3 | 77 | 36 | 98.1 | 99.9
Cn1ccc2ncnc(Oc3ccc(NC(=O)Nc4cnn(C(C)(C)C)c4)c(Cl)c3)c21 | 54 | 39 | 56 | 82 | 0 | 0 | 7 | 4 | 0 | 0 | 3 | 0 | 0 | 7 | 0 | 99.1 | 16 | 0 | 0 | 5
C[C@@H]1CNc2c(sc3ccc4nc(-c5ccc(O)cc5)ccc4c23)C(=O)N1 | 1 | 7 | 0 | 0 | 0 | 0 | 4 | 9 | 7 | 74 | 23 | 0 | 38 | 63 | 24 | 11 | 9 | 17 | 17 | 0
CC(=O)c1c(-c2ccncc2)[nH]c(-c2ccncc2)c1C [GW493036] | 0 | 0 | 0 | 0 | 33 | 34 | 13 | 3 | 35 | 42 | 90 | 0 | 3 | 0 | 10 | 0 | 50 | 55 | 17 | 0
O=C(NOCC1CC1)c1cc(Br)c(F)c(F)c1Nc1ccc(I)cc1Cl | 0 | 1 | 20 | 0 | 0 | 0 | 9 | 0 | 0 | 0 | 0 | 0 | 0 | 0 | 10 | 0 | 0 | 0 | 0 | 0
CN(c1cccc(CNc2nc(Nc3ccc4c(c3)CC(=O)N4)ncc2C(F)(F)F)c1)S(C)(=O)=O | 0 | 98.3 | 93.5 | 79 | 0 | 0 | 15 | 97.5 | 0 | 58 | 0 | 0 | 72 | 45 | 40 | 37 | 0 | 12 | 0 | 0
COc1cc2nccc(Nc3ccc(Oc4ccccc4)cc3)c2cc1OC.Cl [GI261656] | 0 | 11 | 6 | 6 | 58 | 0 | 11 | 0 | 19 | 4 | 12 | 0 | 0 | 0 | 0 | 23 | 10 | 5 | 0 | 0
Cl.Nc1n[nH]c2cc(-c3ccccn3)ccc12 [GSK2189892] | 0 | 23 | 0 | 0 | 0 | 0 | 8 | 14 | 0 | 0 | 0 | 0 | 50 | 47 | 0 | 0 | 10 | 0 | 4 | 0
Cc1cccc(-c2nc(Nc3ccncc3)c3sccc3n2)n1 [GW869641] | 7 | 6 | 6 | 5 | 38 | 0 | 24 | 27 | 0 | 20 | 75 | 0 | 43 | 29 | 45 | 35 | 32 | 39 | 20 | 11
Cn1ccc2ncnc(Oc3ccc(NC(=O)Nc4cncc(C(F)(F)F)c4)c(Cl)c3)c21 | 61 | 51 | 55 | 88 | 0 | 0 | 0 | 0 | 0 | 0 | 0 | 0 | 0 | 0 | 99.9 | 98.5 | 0 | 0 | 0 | 7
O=C(NCC1CC1)c1ccc(-c2cc(C(=O)NC3CC3)ccc2F)cc1 [GW810445] | 0 | 14 | 0 | 0 | 0 | 0 | 0 | 12 | 0 | 19 | 2 | 0 | 1 | 0 | 3 | 0 | 16 | 19 | 0 | 0
